# Measured values from the GenesisPotency data set.
# About 2,100 (0.72%) of roughly 290,000 compounds were called active. About 4% were inconclusive and are not listed. Calls come from the whole dose curve; as a rule, active = well fitted inhibition curve with a large enough effect; inconclusive = small, poorly fitted or top-dose-only effect, or effect the other way; inactive = flat fitted curve, though single readings scatter. The sample as a whole holds a higher share of actives than the screen did.
# Biological target: Fructose-bisphosphate aldolase, Giardia intestinalis (strain ATCC 50803 / WB clone C6) (UniProt A8B2U2)
# Assay: qHTS Assay for Inhibitors of Fructose-1,6-bisphosphate Aldolase from Giardia Lamblia
# Fructose-bisphosphate aldolase, Giardia intestinalis (strain ATCC 50803 / WB clone C6), sequence (A8B2U2 whole entry, looked up, natural form): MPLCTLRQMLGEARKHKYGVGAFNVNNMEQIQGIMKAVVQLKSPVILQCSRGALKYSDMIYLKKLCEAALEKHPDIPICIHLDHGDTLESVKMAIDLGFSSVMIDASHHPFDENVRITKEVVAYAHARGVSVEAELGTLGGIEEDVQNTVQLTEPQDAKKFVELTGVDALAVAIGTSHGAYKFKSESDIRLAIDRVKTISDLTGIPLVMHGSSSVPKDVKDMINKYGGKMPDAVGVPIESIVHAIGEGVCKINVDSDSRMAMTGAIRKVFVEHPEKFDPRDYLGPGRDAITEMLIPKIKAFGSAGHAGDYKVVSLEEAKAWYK
row,SMILES,outcome
1,N.N.[Cl][Pt][Cl],active
